# Many of the other results were omitted from the sample, so hits are more common in it than they were.
# Dicer processing: human Dicer pre-microRNA cleavage inhibition; Q9UPY3; cat-ELCCA pre-miR-21 Dicer processing, chemiluminescence; stronger effect = higher value; z-score at 25 µM; hit rate 6% among 47,000; in the data active means z-score above about 3, passing the limit was not always enough;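 further: plate controls were vehicle for no effect and no enzyme for full effect; higher signal means more uncleaved substrate so more Dicer inhibition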
# * hit, by the source's call.
SMILES,Dicer processing
COCCNC(=O)c1nn2c(c1Cl)NC(c1ccc(Br)cc1)CC2C(F)(F)F (stereo not given),2.7
FC(F)(F)Oc1ccccc1NC(=S)N1CCc2c([nH]c3ccccc23)C1C(F)(F)F (stereo not given),-7
Cc1ccc(C2C(C(=O)c3cccs3)=C(O)C(=O)N2CCCn2ccnc2)cc1 (stereo not given),3.3*
CCOC(=O)c1cc(=O)c2c(O)cccc2o1,-0.64
Cc1nn(S(=O)(=O)c2ccc(Cl)cc2)cc1-c1nsc(Nc2ccccc2)n1,-0.14
O=C(c1cccnc1)N1CCN(c2ccc3ccccc3n2)CC1,4.2*
C/C(CC1(CC(C)C)CCCCC1)=N\NC(N)=O,1.5
COc1cc(C2C(C(=O)OCc3ccccc3)=C(C)NC3=C2C(=O)CC(C)(C)C3)cc(Cl)c1O (stereo not given),0.68
Cc1ccc(S(=O)(=O)Nc2cc(C(C)C)c(O)c(Cl)c2C)cc1,3.2*
CC(=O)Nc1cc(N2CC(C)CC(C)C2)c(F)cc1[N+](=O)[O-] (stereo not given),28*
COc1ccc(N2C(=O)CC(N3CCN(C)CC3)C2=O)cc1 (stereo not given),-1.6
C/C(=N\NC(=S)Nc1ccc(F)cc1)c1ccco1,0.88
CCOC(=O)C1C(c2c(F)cccc2Cl)C(C(=O)OCC)C(O)(C(F)(F)F)NC1(O)C(F)(F)F (stereo not given),2.7
CCCOC(=O)C1=C(C)NC2=C(C(=O)CC(C)(C)C2)C1c1ccc(SC)cc1 (stereo not given),1.6
COc1ccc(O)c(C2=NN3C(C2)c2ccccc2OC3c2cccc(F)c2)c1 (stereo not given),5.2*
CNc1scnc1S(=O)(=O)c1ccc(C)cc1,0.76
O=C(CSc1nc2sc3c(c2c(=O)[nH]1)CCCC3)NCCCn1ccnc1,-0.93
Nc1cccc(C(=O)CC2(O)C(=O)Nc3ccc(Br)cc32)c1 (stereo not given),-0.57
Cc1ccc(OCCSc2nc(C)cc(=O)[nH]2)cc1,4.9*
N#CC1=C2N=C(N)c3ccccc3N2C2=C(C(=O)CC(c3ccccc3)C2)C1c1cccs1 (stereo not given),3
Brc1ccc(OCc2nc(-c3ccncc3)no2)cc1,-0.18
CC(C)(C)C(=O)NCCNC(=O)c1nonc1N,0.96
COc1cccc(C2Oc3ccccc3C3CC(c4cccs4)=NN32)c1OC (stereo not given),20*
CCCN1C(=O)C(O)(CC(=O)c2ccc(C)s2)c2ccccc21 (stereo not given),-0.54
CC(C)(C)c1nnc(-c2cccc([N+](=O)[O-])c2)o1,-1
SMILES,Dicer processing
CCOc1cccc(C2Nc3ccc(C)cc3-c3cc(C)nn32)c1O (stereo not given),1.5
CC1(C)OC(=O)c2ccccc2-c2ccccc21,0.83
COc1cc(C2Nc3ccccc3-c3nnc(SC)nc3O2)ccc1O (stereo not given),27
C=CCc1c(CCC)nc(SC)[nH]c1=O,-0.56
O=C(Nc1nnc(SCCN2C(=O)c3ccccc3S2(=O)=O)s1)c1ccccc1,3.5*
COc1ccc(C(=O)CC(=O)c2cc(Cl)ccc2O)cc1OC,-0.7
Cc1ccc(C(=O)Nc2cc(C#N)c3sc4ccccc4n3c2=O)cc1,4.8*
CCOc1ccc(C2c3c(oc4ccc(C)cc4c3=O)C(=O)N2c2ccccn2)cc1 (stereo not given),1.1
Fc1ccccc1-n1c(CCc2nc(-c3ccc(Cl)cc3)no2)n[nH]c1=S,-1.4
COc1cc(C2Nc3ccccc3NC3=C2C(=O)CC(c2ccc4c(c2)OCO4)C3)ccc1OC(C)=O (stereo not given),1.4
CCCC(=O)c1ccc(NC(C)=O)cc1O,0.35
Cn1ccnc1S(=O)(=O)/C(C#N)=C/c1ccc2c(c1)OCO2,0.97
O=C(CC1(O)C(=O)Nc2ccccc21)c1ccc(Br)cc1 (stereo not given),0.37
Cn1c(SCc2ccccc2)nnc1-c1csc(Cc2ccsc2)n1,0.17
CN(C)/C=C/C=C/C=C/C(=O)c1ccc(Br)cc1,4.5*
O=C(O)CCCC(=O)Nc1nc2nccc(-c3ccccc3)n2n1,-0.66
CCOc1cccc(C(c2c[nH]c3ccccc23)c2c[nH]c3ccccc23)c1O,6.4*
O=C1c2ccccc2-c2nc3ncnn3c(-c3ccc(F)cc3)c21,1.6
O=C(CS(=O)(=O)c1ccc(C(F)(F)F)cn1)NNC(=O)Nc1ccccc1,0.12
C=CCN1C(=O)C2(/C(=C(/O)c3ccc(C)cc3)C(=O)C(=O)N2CCCN(C)C)c2ccccc21 (stereo not given),1.6
CC1=C(C(=O)OCc2ccccc2)C(c2cccnc2)C2=C(CC(c3ccccc3)CC2=O)N1 (stereo not given),-0.15
O=c1[nH]c(-c2ccccc2)nc2c1oc1ccccc12,0.94
Nc1c(C(=O)N2CCOCC2)sc2nc(-c3ccccc3)cc(C(F)(F)F)c12,1.1
CC(C)(C)c1ccc2c(c1)CN(c1ccc(F)cc1)CO2,6.3*
COc1ccc(C2C(C(=O)OC3CCCCC3)=C(C)NC3=C2C(=O)CCC3)cc1 (stereo not given),0.6
SMILES,Dicer processing
COc1ccc(S(=O)(=O)N2CCN(C3CCC(C)CC3)CC2)cc1 (stereo not given),0.9
CSc1sc(-c2ccnc(SCc3ccc(Cl)cc3)n2)c(-c2ccccc2)c1C#N,-0.87
COc1ccc(OC)c(S(=O)(=O)N(C(=O)c2cccnc2)c2ccc3oc(=O)sc3c2)c1,1.4
CCCCC1(CNc2ccc(C)c([N+](=O)[O-])c2)C(=O)N(c2ccccc2)N(c2ccccc2)C1=O,2.2
COc1ccccc1N1CCN(C2CCN(S(=O)(=O)c3ccc(Cl)cc3)CC2)CC1,3.6*
O=C(O)c1ccccc1C(=O)Nc1ncccc1OCc1ccc(Cl)c(Cl)c1,-0.62
CS(=O)(=O)NCCc1ccncc1,0.42
CCCCc1ncc(/C=C2\C(=O)Nc3ccccc32)[nH]1,-0.31
Fc1ccccc1Nc1ncnc2sc3c(c12)CCCC3,-0.77
FC(F)(F)c1ccc(N2CCCN(C(=S)NC3CCCCCCC3)CC2)nc1,-1.9
Cc1cn2c3ccccc3n(CCN3CCCC3)c2n1,0.49
Nc1ncnc2c1ncn2CC(O)CO (stereo not given),6.8*
COc1cc2c(cc1OC)C(c1ccccc1Cl)NC(=O)C2 (stereo not given),2.6
O=C1CC(c2ccco2)CC2=C1C(c1ccco1)Nc1ccccc1N2 (stereo not given),1.2
CCCOC(=O)C1=C(C)NC2=C(C(=O)CC(C)(C)C2)C1c1ccc(OC)c(Br)c1 (stereo not given),5.7
COCc1nnc(NC(=O)COc2ccc(Cl)cc2)s1,0.02
O=C(Nc1ncc(Cc2ccc(Cl)cc2)s1)c1cc2ccccc2c(=O)o1,-0.71
CCCN(CCC)S(=O)(=O)c1ccc(C(=O)N(c2cccc(SC)c2)C2OC(=O)c3ccccc32)cc1 (stereo not given),11
N#Cc1cccnc1N1CCN(C(=O)Nc2ccc(OC(F)(F)F)cc2)CC1,3.1*
CCOC(=O)N1CCN(c2ncc3c(n2)CC(c2ccc(OC)c(OC)c2)CC3=O)CC1 (stereo not given),3.5*
O/N=C/c1c(-c2ccccc2Cl)[nH]c2ccccc12,1.7
NC(=O)CSc1nnc2n(Cc3ccccc3)c(=O)c3c(n12)-c1ccccc1CC31CCCCC1,3
CN1C(=O)c2cccc3c(S(=O)(=O)Nc4ccc(C(=O)O)cc4)ccc1c23,0.11
COc1ccc(O)c(C2=NN3C(C2)c2ccccc2OC3c2ccsc2)c1 (stereo not given),5.5*

# Screening data from PubChem BioAssay.
